Results on seven sequences are retold here after article PMC8384837, “Expanding the binding specificity for RNA recognition by a PUF domain”.

What all share (test): yeast three-hybrid, YBZ-1, SC-Leu-His + 0.5 mM 3-AT, 4 days
Common to all, as to settings: tags: N-Gal4 AD-HA kept; label: inside an RPR1-promoter hybrid RNA with tandem MS2 sites; ssRNA

Test [1] addresses PUM1 PUF domain R5-AGD (Homo sapiens, UniProt Q14671 828-1176, C1007A;R1008G;Q1011D). In a few lines: (§1)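 The interaction score is the log change in variant frequency from input to selection. Scores were computed in log2 with a pseudocount of 1 for absent variants, using Illumina sequencing of PCR-amplified repeat regions. The input came from four days on SC-Leu and the selection from four days on SC-Leu-His + 0.5 mM 3-AT. The cells were strain YBZ-1 (LexA–MS2 coat fusion, HIS3 reporter) co-expressing Pumilio-1 PUF domain libraries and matching RNA elements from a centromeric plasmid.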

Test [2] deals with PUM1 PUF domain R4-WSY (Homo sapiens, UniProt Q14671 828-1176, N971W;H972S;Q975Y). In a few lines:
as §1

Test [3] has as its target PUM1 PUF domain R5-KRG (Homo sapiens, UniProt Q14671 828-1176, C1007K;Q1011G). In a few lines:
as §1

Test [4] concerns the target PUM1 PUF domain R4-DWC (Homo sapiens, UniProt Q14671 828-1176, N971D;H972W;Q975C). In a few lines: as §1
The target of test [5] is T1, PUM1 PUF domain R6-CWS (Homo sapiens, UniProt Q14671 828-1176, N1043C;Y1044W;Q1047S).
T1 sequence: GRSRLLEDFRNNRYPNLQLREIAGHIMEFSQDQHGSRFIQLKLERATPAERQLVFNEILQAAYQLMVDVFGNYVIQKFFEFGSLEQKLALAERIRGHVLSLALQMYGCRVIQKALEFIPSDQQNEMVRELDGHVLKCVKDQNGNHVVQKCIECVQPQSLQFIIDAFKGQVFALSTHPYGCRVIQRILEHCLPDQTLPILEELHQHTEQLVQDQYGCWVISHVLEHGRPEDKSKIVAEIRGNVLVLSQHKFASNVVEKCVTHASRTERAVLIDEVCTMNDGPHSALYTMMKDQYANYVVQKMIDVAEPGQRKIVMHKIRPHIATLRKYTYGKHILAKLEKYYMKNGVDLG
In a few lines:
as §1

The target of test [6] is T2, PUM1 PUF domain R6-RFS (Homo sapiens, UniProt Q14671 828-1176, N1043R;Y1044F;Q1047S).
T2 sequence: T1 sequence with C216R, W217F
In a few lines: as §1

The target of test [7] is PUM1 PUF domain R8-VRR (Homo sapiens, UniProt Q14671 828-1176, N1122V;Y1123R;Q1126R). In a few lines:
as §1

The target of test [8] is PUM1 PUF domain R7-KPI (Homo sapiens, UniProt Q14671 828-1176, S1079K;N1080P;E1083I). In a few lines:
as §1

For test [9], the target named is PUM1 PUF domain R7-LFG (Homo sapiens, UniProt Q14671 828-1176, S1079L;N1080F;E1083G). In a few lines: as §1
Test [10] deals with PUM1 PUF domain R7-EPA (Homo sapiens, UniProt Q14671 828-1176, S1079E;N1080P;E1083A). In a few lines:
as §1

The target in test [11] is PUM1 PUF domain R5-GKE (Homo sapiens, UniProt Q14671 828-1176, C1007G;R1008K;Q1011E). In a few lines: as §1
Test [12] deals with PUM1 PUF domain R5-SRR (Homo sapiens, UniProt Q14671 828-1176, C1007S;Q1011R). In a few lines: as §1
The target in test [13] is PUM1 PUF domain R5-SMG (Homo sapiens, UniProt Q14671 828-1176, C1007S;R1008M;Q1011G). In a few lines:
as §1

Test [14] has as its target PUM1 PUF domain R5-DYF (Homo sapiens, UniProt Q14671 828-1176, C1007D;R1008Y;Q1011F). In a few lines: as §1

Residue numbers refer to the chain shown, from its start.

For “GGCUAGAACUAGUGGAUCCCCCGGCGCCCGGCGGCUCGAGCCCGGGUAAGUGUAAAUAGUCUGCAUGCCGCCGGGCGCCAUGCCUGCAGGUCGACUCUAGAAAACAUG”, the binding signal was 1.82 log2 enrichment (interaction score) in [1]; 2.29 log2 enrichment (interaction score) in [2]; 1.97 log2 enrichment (interaction score) in [3]; 2.81 log2 enrichment (interaction score) in test [4]; 3.77 log2 enrichment (interaction score) in [5]; 4.37 log2 enrichment (interaction score) in test [6]. In [7], the binding signal is 1.71 log2 enrichment (interaction score).
Turning to “GGCUAGAACUAGUGGAUCCCCCGGCGCCCGGCGGCUCGAGCCCGGGUAAGCGUAAAUAGUCUGCAUGCCGCCGGGCGCCAUGCCUGCAGGUCGACUCUAGAAAACAUG”, the binding signal in test [7] is 2.81 log2 enrichment (interaction score).
As for “GGCUAGAACUAGUGGAUCCCCCGGCGCCCGGCGGCUCGAGCCCGGGUAAGUCUAAAUAGUCUGCAUGCCGCCGGGCGCCAUGCCUGCAGGUCGACUCUAGAAAACAUG”, the binding signal in test [8] was 3.61 log2 enrichment (interaction score); in [9], 3.01 log2 enrichment (interaction score); in [10], 4.81 log2 enrichment (interaction score).
Take “GGCUAGAACUAGUGGAUCCCCCGGCGCCCGGCGGCUCGAGCCCGGGUAAGUGUACAUAGUCUGCAUGCCGCCGGGCGCCAUGCCUGCAGGUCGACUCUAGAAAACAUG”: the binding signal in [4] was 2.72 log2 enrichment (interaction score).
In the case of “GGCUAGAACUAGUGGAUCCCCCGGCGCCCGGCGGCUCGAGCCCGGGUAAGUGUCAAUAGUCUGCAUGCCGCCGGGCGCCAUGCCUGCAGGUCGACUCUAGAAAACAUG”, the binding signal in [3] was 3.68 log2 enrichment (interaction score); in test [11], 1.37 log2 enrichment (interaction score); in test [12], 4.23 log2 enrichment (interaction score).
Consider “GGCUAGAACUAGUGGAUCCCCCGGCGCCCGGCGGCUCGAGCCCGGGUAAGUGUGAAUAGUCUGCAUGCCGCCGGGCGCCAUGCCUGCAGGUCGACUCUAGAAAACAUG”, for which the binding signal in test [1] was 3.87 log2 enrichment (interaction score); in test [11], 4.81 log2 enrichment (interaction score); in test [13] it was 2.11 log2 enrichment (interaction score).
On to “GGCUAGAACUAGUGGAUCCCCCGGCGCCCGGCGGCUCGAGCCCGGGUAAGUGUUAAUAGUCUGCAUGCCGCCGGGCGCCAUGCCUGCAGGUCGACUCUAGAAAACAUG”, for which the binding signal is 4.3 log2 enrichment (interaction score) in [3], 2.85 log2 enrichment (interaction score) in test [11], 0.67 log2 enrichment (interaction score) in [13] and 4.44 log2 enrichment (interaction score) in [14].
